Reference: PubChem BioAssay AID1159580 (chemical genetic matrix, 2015)
The campaign covered roughly 5,500 compounds. About 2,000 (36%) were called active. About 18% were inconclusive and are not listed. Rule as the data show it: active = normalized growth mostly below about 0.91 (no sharp cut-off); inconclusive = no clear call, values can overlap the other calls; inactive = mostly above about 0.92. The list shows a part of the results.

Experiment: chemical genetic growth profiling, strain panel (AID 1159580);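 also: tested at 20 µM; growth read once vehicle control cultures reached saturation at 30 °C; 1 = growth at the plate median or of vehicle wells; lower values mean less growth of the strain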
Conditions: S. cerevisiae deletion strains, growth OD

Measured: normalized growth

CN1CC(=O)N2[C@H](c3ccc4c(c3)OCO4)c3[nH]c4ccccc4c3C[C@@H]2C1=O
inactive: locus YHR030C, strain SLT2, stronger effect = lower value 0.966 | locus YHR079C, strain IRE1, stronger effect = lower value 0.947 | locus YJL095W, strain BCK1, stronger effect = lower value 0.964 | locus YJR066W, strain TOR1, stronger effect = lower value 0.913 | locus YLR113W, strain HOG1, stronger effect = lower value 0.968 | locus YNL183C, strain NPR1, stronger effect = lower value 0.918 | locus YOR231W, strain MKK1, stronger effect = lower value 0.975 | locus YPL256C, strain CLN2, stronger effect = lower value 0.946
